Test results as given in PubChem BioAssay (NCI).
Compounds without any hit were thinned out: in the full panel of roughly 83,000, 20% have a hit.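 96-well plates, one dose, 48 hours. Percent growth reported; active if below 10.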 Unmarked numbers belong to inactive results. The source made the active and inactive calls.

Experiments:
Test in all cases: NCI-60 one-dose screen, 48 h (100 = growth as untreated, 0 = no growth, -100 = all killed)
Settings in all cases: 10 µM unless noted
NCI-H23 lung = tested on: NCI-H23 lung
NCI-H226 lung = tested on: NCI-H226 lung
NCI-H322M lung = tested on: NCI-H322M lung
HOP-62 NSCLC = tested on: HOP-62 NSCLC
NCI-H460 lung = tested on: NCI-H460 lung
HOP-92 NSCLC = tested on: HOP-92 NSCLC
NCI-H522 lung = tested on: NCI-H522 lung
A549/ATCC NSCLC = tested on: A549/ATCC NSCLC
786-0 renal = tested on: 786-0 renal
COLO 205 colon = tested on: COLO 205 colon

SMILES	growth (NCI-H23 lung)	growth (NCI-H226 lung)	growth (NCI-H322M lung)	growth (HOP-62 NSCLC)	growth (NCI-H460 lung)	growth (HOP-92 NSCLC)	growth (NCI-H522 lung)	growth (A549/ATCC NSCLC)	growth (786-0 renal)	growth (COLO 205 colon)
c1ccc(-c2n(Cc3ccc4ccccc4n3)cc[n+]2Cc2ccc3ccccc3c2)cc1	2.93% (active)	9.5% (active)	23.6%	16.5%	6.08% (active)	-32.4% (active)	2.04% (active)	45.3%	26.2%	-77.5% (active)
Nc1ccc2c(c1)C(=O)C(=O)c1c-2nc2ccccn12	-42.8% (active)	13.3%	-6.65% (active)	-2.15% (active)	0.968% (active)	-21.4% (active)	17.5%	-45.4% (active)	71.4%	-49.2% (active)
Cc1ccc(-c2nc(C#N)c(S(=O)(=O)N(C)CCO)o2)cc1	80.3%	124%	93.3%	97.7%	89.3%	88.9%	17.5%	99%	79.6%	44.3%
CC(C)NS(=O)(=O)c1cccc(-c2ccc3c(=O)n(CCCN)c4c(c3c2)C(=O)c2ccccc2-4)c1	93.4%	93.4%	115%	91.9%	102%	105%	85.3%	102%	98%	106%
CC1CCN(CCCCCOc2ccc3oc4ccccc4c(=O)c3c2)CC1	75.6%	90.6%	78.7%	98.6%	81.8%	83.7%	76.2%	73.5%	75.7%	58.5%
CC(C)C[C@H](C(=O)O)N(C)C(=O)[C@@H]1CCCN1C(=O)[C@H](C)OC(=O)[C@H](CCC(N)=O)NC(=O)[C@@H]1CCC(=O)N1	109%	101%	98.5%	93.4%	111%	102%	88.7%	92.2%	96.1%	99.3%
COc1ccc(Nc2nc(SCC(C)C)nc(-c3ccc(F)cc3)c2C#N)cc1	79.1%	75.1%	97%	73.8%	52.4%	77.2%	35.5%	62.5%	60.8%	72.4%
CC1=C(CCCOC(=O)NCCCl)C2=C(C)C3(CC3)[C@@](C)(O)C(=O)C2=C1	-0.524% (active)	70%	41.1%	-3.61% (active)	3.59% (active)	8.91% (active)	26.6%	17.9%	11.6%	3.83% (active)
COc1ccc(/C=C(/C(=O)N2CCN(Cc3ccccc3)CC2)c2cc(OC)c(OC)c(OC)c2)cc1O	81%	81.7%	91.2%	74.2%	58.4%	44.3%	44.8%	68%	87.6%	110%
CC(=O)ON1CCCC(P(=O)(OCOC(=O)C(C)(C)C)OCOC(=O)C(C)(C)C)C1=O (stereo not given)	-16.6% (active)	-4.94% (active)	-10.6% (active)	5.37% (active)	2.52% (active)	-6.66% (active)	-11% (active)	7.74% (active)	12.3%	2.35% (active)
Cc1cccc(C)c1NCc1nnc(-c2ccco2)o1	89%	80.5%	91.1%	80.2%	97%	83.4%	72.8%	86.8%	105%	103%
O=C1CCc2ccccc2N1	99.4%	104%	87.9%	102%	110%	101%	101%	101%	101%	97.1%
COc1ccc2c(c1)C1(C(=O)N2)C(C#N)=C(c2ccccc2)Nc2c1c(-c1ccccc1)nn2-c1ccccc1 (stereo not given)	51.1%	101%	60.4%	66.9%	-26.1% (active)	55.6%	85.9%	36.3%	62.4%	60.1%
CCOC(=O)/C=C1\SC(=Nc2ccc(C#N)cc2)N(CCN2C(=O)/C(=C/C(=O)OCC)SC2=Nc2ccc(C#N)cc2)C1=O	52%	92.9%	86.6%	51.3%	31.6%	80.4%	36.4%	77.5%	48.5%	18.6%
COc1ccc(Sc2[nH]c(C(C)=O)c3ccccc23)cc1	82.6%	69.8%	76.7%	83.7%	20.4%	65.8%	-7.2% (active)	23%	92.2%	-31.2% (active)
C/C(=N/Nc1nc2ccccc2n1C)c1ccccn1	6.57% (active)	-12.1% (active)	14.7%	-7.45% (active)	-23.3% (active)	15.9%	-4.8% (active)	4.01% (active)	9.02% (active)	-4.66% (active)
Clc1ccc2c(NCCCNC3CCCCC3)ccnc2c1	112%	108%	101%	91.1%	104%	80.4%	107%	120%	68.5%	93.5%
COC(=O)CCc1n(Cc2ccc3ccccc3c2)c2ccccc2[n+]1Cc1ccc2ccccc2c1	-7.39% (active)	17.7%	36.6%	19%	6.29% (active)	-34.4% (active)	-29.4% (active)	38.3%	15.4%	-57.3% (active)
CC[C@]12C=CCN3CC[C@@]4(c5ccc(OC)cc5N(C)[C@H]4[C@@](O)(C(=O)OC)[C@@H]1OC(=O)CCC(=O)O[C@H]1CC[C@H]4[C@@H]5CC[C@H]6CC(=O)CC[C@]6(C)[C@H]5CC[C@]14C)[C@@H]32	38.5%	35.4%	68.3%	32.7%	13.8%	-2.92% (active)	2.12% (active)	13.2%	30.8%	-22.1% (active)
O=CN1N=C(c2ccc3c(c2)OCO3)CC1c1cccc(Nc2ccnc3cc(C(F)(F)F)ccc23)c1 (stereo not given)	68.9%	69.2%	107%	81.2%	86.4%	73%	68.3%	83.9%	90.7%	67.5%
Cn1nc(C(F)(F)F)c(-c2cc(C(F)(F)F)cc(C(F)(F)F)c2)c1-c1ccc(OCc2ccc(Cl)cc2)cc1O	0.56% (active)	13.9%	5.67% (active)	-9.87% (active)	-10.4% (active)	-20.1% (active)	-9.19% (active)	10.5%	2.41% (active)	-90.7% (active)
CCSc1nc(Cl)c(C#N)c(-c2ccc(F)cc2)n1	95.6%	94.3%	92%	106%	103%	99%	92.8%	87.3%	98.9%	106%
CC(=O)[C@@H]1CC[C@]2(C(=O)O)CC[C@]3(C)[C@H](CC[C@@H]4[C@@]5(C)Cc6c([nH]c7ccccc67)C(C)(C)[C@@H]5CC[C@]43C)[C@@H]12	54.4%	64%	77.3%	74.8%	44.9%	80%	46.4%	31.4%	75.1%	79.6%
COc1cc(/C=C/CO)cc(OC)c1O[C@@H]1O[C@H](CO)[C@@H](O)[C@H](O)[C@H]1O	102%	86.2%	107%	94.2%	103%	94%	94.8%	91.7%	96.7%	107%
Cc1cc(C)c(NC(=O)c2sc3nc4c(cc3c2N)CCCCCC4)c(C)c1	81.1%	75.6%	99.7%	45.6%	46.2%	51.3%	4.69% (active)	53.2%	48.7%	81.5%
O=C1c2ccccc2C(=O)c2c1oc1c2c(=O)[nH]c2ccc(Cl)cc21	21.2%	-28.8% (active)	14%	-38.7% (active)	-69.7% (active)	-37.2% (active)	-16.8% (active)	-0.0514% (active)	2.5% (active)	85.7%
